Screening data: PubChem BioAssay, National Center for Advancing Translational Sciences (NCATS)
Most compounds without a hit are left out; they make up all but 12% or so of the library.
HCV inhibitor: blocks hepatitis C virus | AID 651820 | Huh7.5.1 HCVcc-Cre infection, luciferase reporter, 44 h | 340,000 tested, 3.4% active | Potency, µM (titrated, usually from 41.8 µM), without a hit: at the highest dose activity change, negative = inhibition, hits mostly inhibitors; further: on the % scale 0 is the no-effect control and ±100 the full control effect
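Compounds are dispensed onto cells plated 4 h earlier at 1,000 per well, with HCVcc-Cre virus (about 0.5 moi) added next. Following 44 h of culture, luminescent signal is measured for 15 sec after 15 min with substrate at room temperature.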
AMA1 RON2 block: inhibitors of Plasmodium falciparum AMA1-RON2 interaction. AlphaScreen AMA1-biotinylated RON2 peptide binding. Potency, µM (series often up to 58.2 µM), for the others: at the top dose activity change, negative = inhibition, usual class: inhibitors. 360,000 tested, 0.2% active;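 further: 0% = vehicle wells and -100% = peptide control; nearly all actives have a fitted effect of over 45% in size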
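AMA1 (3D7) with his tag at 25 nM final met compounds first, then biotinylated RON2 peptide at 25 nM; detection used donor plus acceptor beads, 10 µg/mL apiece, read by AlphaScreen after 30 min at room temperature.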
Pf growth 48h: P. falciparum growth inhibition at 48 hours (one generation) | P. falciparum luciferase growth in erythrocytes, 48 h | Potency, µM (highest dose often 28.7 µM), for the others: at the top dose activity change, negative = inhibition, most hits filed as inhibitors | 310,000 tested, 5.9% active; further: on the % scale 0 is the no-effect control and ±100 the full control effect
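Growth was read as firefly luciferase luminescence after a 48 h, 37 C, 5% CO2 exposure of compounds to reporter-bearing P. falciparum cultures (0.1% parasitemia, 2% hematocrit final) in Albumax-supplemented RPMI 1640.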
SARS PLpro yeast: blocks SARS-CoV papain-like protease in a yeast assay. 330,000 tested, 0.19% active. Potency, µM (series often up to 32.9 µM), inactives show top-dose activity, positive = growth rescue, hits mostly activators. S. cerevisiae expressing SARS-CoV PLpro, growth rescue; calls by dose curve; further: 0% is about no effect; nearly all actives have a fitted effect of over 55% in size
Pf growth 96h: P. falciparum growth inhibition at 96 hours | Potency, µM (highest dose often 28.7 µM), without a hit: top-dose activity change, negative = inhibition, actives largely listed as inhibitors | P. falciparum luciferase reporter growth, 96 h | 320,000 tested, 6.9% active; further: on the % scale 0 is the no-effect control and ±100 the full control effect
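Two-generation exposure (96 h) targets delayed-death phenotype. Reporter parasites carrying integrated firefly luciferase, in red cells at 2% hematocrit and 0.05% parasitemia final, kept at 37 C, 5% CO2; luminescence loss indicates inhibition.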
NS1 inh: inhibitors of influenza NS1 protein function; Potency, µM (doses to about 46.1 µM), for inactives: at the highest dose activity, positive = more growth; 270,000 tested, 0.4% active; AID 2326; calls by dose curve; further: actives are rising curves; nearly all actives have a fitted effect of over 50% in size
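Growth recovery, yeast-based: influenza A NS1 expressed in S. cerevisiae causes slow growth, and suppressors are detected by OD600. The parent strain without NS1 is used as positive control.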
Starred values were filed as active, the others as inactive; [ ] = remark or other dose. Unless noted, the call rests on the fitted dose curve; in most records, active means well fitted curve in the direction sought with a large enough effect; inconclusive means small, poorly fitted or top-dose-only effect, or another doubt; inactive means no such curve, though single readings can be large; an effect the other way counts as inactive or inconclusive. Potency means the concentration at half of the fitted maximal effect.

CCCN1C(=O)/C(=C2/C=Cc3ccccc3N2CC)SC1=S was read as HCV inhibitor -25%, AMA1 RON2 block 3.2µM*, Pf growth 48h inconclusive, SARS PLpro yeast -13% and Pf growth 96h -27%.
For CS(=O)(=O)N(Cc1ccccc1)c1ccc(C(=O)Nc2ccccc2Sc2ccccc2)cc1 the results were HCV inhibitor 7%, AMA1 RON2 block 17%, Pf growth 48h 12µM*, SARS PLpro yeast 7%, Pf growth 96h 15µM* and NS1 inh 9%.
Cc1ccc(NC(=O)CCCNC(=O)c2ccc(Cl)cc2)c(O)c1 was read as HCV inhibitor 1%, AMA1 RON2 block 20%, Pf growth 48h 45%, SARS PLpro yeast 1%, Pf growth 96h 64% and NS1 inh -2%.
`CCOC(=O)CSc1nc(C)cc(C)c1C#N` gave HCV inhibitor inconclusive, AMA1 RON2 block 7%, Pf growth 48h 19%, SARS PLpro yeast 6% and NS1 inh -1%.
`N/C(=N\OC(=O)Nc1ccccc1)c1ncc([N+](=O)[O-])s1` gave HCV inhibitor 13µM*, AMA1 RON2 block 3%, Pf growth 48h inconclusive, SARS PLpro yeast -14%, Pf growth 96h inconclusive and NS1 inh -55%.
For CCc1ccc(C(C(=O)NC(C)(C)CC)N(Cc2ccco2)C(=O)Cn2nnc3ccccc32)cc1 (stereo unspecified) the results were HCV inhibitor inconclusive, AMA1 RON2 block -4%, Pf growth 48h 12µM*, SARS PLpro yeast -11%, Pf growth 96h 16% and NS1 inh 6%.
For Cc1ccc2nc(NC(=O)COC(=O)c3ccc(Br)o3)sc2c1 the results were HCV inhibitor 1%, AMA1 RON2 block -8%, Pf growth 48h 19%, SARS PLpro yeast 3%, Pf growth 96h 1.2µM* and NS1 inh -1%.
O=C(NC(c1ccc(Cl)cc1)c1ccsc1)C1CCN(Cc2ccc(Oc3ccccc3)cc2)CC1 (stereo unspecified) was read as AMA1 RON2 block -15%.
`O=C(c1ccc(CS(=O)(=O)c2ccc(Br)cc2)o1)N1CCN(c2ncccn2)CC1` gave HCV inhibitor -8%, AMA1 RON2 block -8%, SARS PLpro yeast -5%, Pf growth 96h 1.9µM* and NS1 inh 0%.
`O=C(c1ccc(CSc2nc3ccncc3[nH]2)cc1)N1CCCCC1` gave HCV inhibitor 1%[8.37 µM], AMA1 RON2 block -15%, Pf growth 48h 33%, SARS PLpro yeast -1%, Pf growth 96h 12µM* and NS1 inh -4%.
Screening COc1ccc(CNS(=O)(=O)c2cc(CN3C(=O)c4cccnc4C3=O)ccc2OC)cc1 returned HCV inhibitor 23%, AMA1 RON2 block 21%, Pf growth 48h 9%, SARS PLpro yeast 3%, Pf growth 96h 15µM* and NS1 inh -1%.
Screening COc1ccc(C)cc1NC(=O)C(c1ccccc1)N1CCN(CC(=O)N2CCOCC2)CC1 (stereo unspecified) returned HCV inhibitor -17%, AMA1 RON2 block -3%, Pf growth 48h 9.3µM*, SARS PLpro yeast -4% and Pf growth 96h inconclusive.
Screening COc1cccc(Cn2c(C(C)n3c(-c4cnccn4)nc4ccccc43)nc3ccccc32)c1 (stereo unspecified) returned AMA1 RON2 block -12%.
For Cn1ccnc1SCc1cc(=O)[nH]c2ccccc12 the results were HCV inhibitor 11%, AMA1 RON2 block -2%, Pf growth 48h 20%, SARS PLpro yeast 2%, Pf growth 96h -7% and NS1 inh -8%.
COc1cccc(-c2cc(=O)c3ccccc3o2)c1N was read as NS1 inh -25%.
Screening CCOC(=O)Cc1csc(NC(=O)c2cccc(OC)c2)n1 returned HCV inhibitor -27%, AMA1 RON2 block 10%, Pf growth 48h 10%, SARS PLpro yeast -3%, Pf growth 96h 13% and NS1 inh -7%.
`COc1ccc(OC)c(NC(=O)CS(=O)(=O)c2cn(CC(=O)N3CCOCC3)c3ccccc23)c1` gave HCV inhibitor 5%, AMA1 RON2 block 2%, Pf growth 48h inconclusive, SARS PLpro yeast 1%, Pf growth 96h inconclusive and NS1 inh -2%.
`CC(=O)c1sc(NC(=O)C(C)Oc2ccc3c(C)cc(=O)oc3c2)nc1C` (stereo unspecified) gave HCV inhibitor -27%, AMA1 RON2 block 7%, Pf growth 48h -8%, SARS PLpro yeast -2%, Pf growth 96h 7% and NS1 inh 4%.
For COc1cc(OC)cc(C(=O)N[C@H](C(=O)Nc2nc(-c3ccc(OC)c(OC)c3)cs2)C(C)C)c1 the results were HCV inhibitor inconclusive, AMA1 RON2 block -5%, Pf growth 48h 13µM*, SARS PLpro yeast 0%, Pf growth 96h 10µM* and NS1 inh 12%.
Brc1nnc2n1-c1ccccc1Sc1ccccc1-2 was read as HCV inhibitor 16%, AMA1 RON2 block -7%, Pf growth 48h 12µM*, SARS PLpro yeast 22%, Pf growth 96h 8.3µM* and NS1 inh -5%.
COc1ccccc1N1CCN(C(=O)CCCn2nc(C)c([N+](=O)[O-])c2C)CC1 was read as HCV inhibitor 0%, AMA1 RON2 block -7%, Pf growth 48h 5%, SARS PLpro yeast 1%, Pf growth 96h 10µM* and NS1 inh -3%.
COc1ccc(/C=C(\NC(=O)c2ccco2)C(=O)NC(Cc2ccccc2)C(=O)O)cc1 (stereo unspecified) was read as HCV inhibitor 24%, AMA1 RON2 block 7%, Pf growth 48h 15%, SARS PLpro yeast -1%, Pf growth 96h inconclusive and NS1 inh -9%.
Screening c1ccc(-n2nnnc2-c2cccc3ccccc23)cc1 returned HCV inhibitor -25% and AMA1 RON2 block 5%.
Screening O=C(NNc1ccccc1C(F)(F)F)c1sccc1Br returned HCV inhibitor -12%, AMA1 RON2 block -1%, Pf growth 48h -10%, SARS PLpro yeast -1%, Pf growth 96h 1% and NS1 inh -3%.
For CN(C)CCCNc1cc(O)c2ncccc2c1 the results were Pf growth 48h 4.1µM*, SARS PLpro yeast 5% and Pf growth 96h 4.7µM*.
For CCN(CC(=O)Nc1ccc(NC(C)=O)cc1)C(=O)CCCc1nc2ccccc2s1 the results were HCV inhibitor -5%, AMA1 RON2 block 2%, Pf growth 48h -23%, SARS PLpro yeast -5% and Pf growth 96h inconclusive.
`O=C(CCc1ccc(Oc2cc([N+](=O)[O-])cc([N+](=O)[O-])c2)cc1)N1CCCCCC1` gave HCV inhibitor inconclusive, AMA1 RON2 block inconclusive, Pf growth 48h 7.4µM*, SARS PLpro yeast -95%, Pf growth 96h inconclusive and NS1 inh -10%.
`O=c1[nH]c(=S)[nH]c2c1C(c1ccc(Cl)cc1)OC(C1CCCCC1)C2` (stereo unspecified) gave AMA1 RON2 block 83%.
